Results reported in PubChem BioAssay.
Activity calls are given as the source filed them.

Key:
[1] = A549 cell viability effects, profiling panel, calcein-AM fluorescence, 48 h, basal (AID 1162); conditions: higher = more signal
[2] = adipocyte viability effects, profiling panel, cell-based, 3T3-L1 adipocytes, calcein-AM fluorescence, 48 h, basal (AID 1163); conditions: 3T3-L1 adipocytes viability, higher = more signal
[3] = HepG2 cell viability effects, profiling panel, calcein-AM fluorescence, 48 h, basal (AID 1164); conditions: higher = more signal
[4] = MM1S cell viability effects, profiling panel, calcein-AM fluorescence, 48 h, basal (AID 1165); conditions: higher = more signal;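 note: viability of MM1S multiple myeloma cells under basal unstimulated conditions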
[5] = basal RPMI8226 viability, no added stimulus, profiling panel, cell-based, calcein-AM fluorescence, 48 h, PK04 Diversity Set (AID 1166); conditions: RPMI8226 myeloma viability, higher = more signal;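 note: cells grown under basal conditions without added stimulus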
[6] = basal HepG2 mitochondrial membrane potential changes, profiling panel, cell-based, JC-1 fluorescence, 24 h, 100 nL compound (AID 1167); conditions: higher = more signal
[7] = basal 3T3-L1 adipocyte mitochondrial potential changes, profiling panel, cell-based, JC-1 fluorescence, 3T3-L1 adipocytes, 24 h, 100 nL compound (AID 1168); conditions: JC-1 mitochondrial fluorescence, higher = more signal, called active from +8 up or from −8 down
[8] = basal RPMI8226 mitochondrial membrane potential changes, profiling panel, cell-based, JC-1 fluorescence, 24 h, 100 nL compound (AID 1169); conditions: RPMI8226 myeloma, JC-1 mitochondrial potential fluorescence, higher = more signal
[9] = basal MM1S mitochondrial membrane potential changes, profiling panel, cell-based, JC-1 fluorescence, 24 h, 100 nL compound (AID 1170); conditions: higher = more signal
[10] = A549 lung cancer cell viability effects, profiling panel, resazurin fluorescence, 24 h, PK04 Diversity Set (AID 1171); conditions: higher = more signal, called active from +8 up or from −8 down
Note: test concentration not given here.

Compound | z-score [1] | z-score [2] | z-score [3] | z-score [4] | z-score [5] | z-score [6] | z-score [7] | z-score [8] | z-score [9] | z-score [10]
O=C1[C@@H]2[C@@H](CC(COc3ccccc3)=C([C@H](O)CCc3ccccc3)[C@@H]2CO)C(=O)N1Cc1ccccc1 | -0.137 | -0.331 | -1.32 | -3.23 | -3.48 | 0.325 | -0.0321 (inactive) | -1.04 | -1.33 | -0.833 (inactive)
COC(=O)[C@@]1(Cc2ccccc2)[C@H]2c3cc(C(=O)N4CCCC4)n(Cc4ccc(OC)c(OC)c4)c3C[C@H]2CN1C(=O)c1ccccc1 | 0.126 | 0.106 | -0.257 | -0.571 | -1.05 | 3.84 | 1.09 (inactive) | -0.73 | -0.52 | 0.613 (inactive)
C=C(/C(=C/C[C@@H](OC(C)=O)c1cccc(OCCO)c1)c1cnc2ccccc2c1)C(C)C | 0.295 | 1.53 | 0.224 | -1.07 | -1.97 | -1.63 | -0.436 (inactive) | -0.533 | 0.581 | -0.322 (inactive)
CCCC[C@H]1C[C@@H]1[C@@H]1N(C(C)=O)[C@H](c2cccc(OC)c2)CC12CC2 | -1.54 | -0.134 | -0.793 | -0.762 | -0.778 | -1.07 | 0.546 (inactive) | -0.172 | -0.643 | 2.94 (inactive)
COc1ccc(C(=O)Nc2cccc(CN3C(=O)[C@@]4(O[C@@H](CC(=O)N5CCC[C@H]5CO)[C@H]([Si](C)(C)c5ccc(OC)cc5)[C@H]4C)c4ccccc43)c2)cc1 | -0.273 | 0.695 | -0.765 | -2.74 | -4.26 | 1.98 | 0.487 (inactive) | -1.13 | -1.06 | -0.35 (inactive)
Cc1ccc(F)cc1S(=O)(=O)N[C@H]1CCN(Cc2ccc(OC(C)C)cc2)C1 | 0.376 | -0.535 | -0.7 | -1.4 | -1.93 | -0.809 | 0.416 (inactive) | 0.0436 | -1.41 | -0.477 (inactive)
COc1ccc([Si](C)(C)[C@@H]2[C@@H](CC(=O)N3CCC[C@H]3CO)O[C@]3(C(=O)N(Cc4cccc(N5CCCCC5=O)c4)c4ccccc43)[C@H]2C)cc1 | -0.158 | 0.403 | -1.35 | -2.81 | -4.25 | -2.13 | -0.191 (inactive) | -1.12 | -1.47 | -1.6 (inactive)
COc1ccc([Si](C)(C)[C@@H]2[C@@H](CC(=O)N(CCO)Cc3ccccc3)O[C@]3(C(=O)N(Cc4ccc(I)cc4)c4ccccc43)[C@H]2C)cc1 | -1.14 | 0.909 | -1.59 | -2.54 | -4.17 | 1.17 | 0.448 (inactive) | -1.2 | -0.732 | -2.88 (inactive)
COc1ccc([Si](C)(C)[C@@H]2[C@@H](CC(=O)N3Cc4ccccc4C[C@H]3CO)O[C@]3(C(=O)N(Cc4ccc(N5CCOC5=O)cc4)c4ccccc43)[C@H]2C)cc1 | 0.369 | 0.704 | 0.115 | -1.07 | -0.876 | 0.966 | 1 (inactive) | -1.11 | 0.359 | -0.674 (inactive)
CN1C(=O)C2C(C3CC3)C=C3CN(Cc4cccc(Cl)c4)[C@@H]([C@@H](O)Cc4ccccc4)C3C2C1=O (stereo not given in full) | 1.19 | 0.638 | 0.506 | -1.81 | -2.67 | 1.24 | -0.424 (inactive) | -0.426 | -0.939 | 0.43 (inactive)
C=C(COC)C(=O)CC[C@@H](OC(=O)c1ccccc1-c1ccccc1C(=O)O)c1ccc(OCCO)cc1 | -0.25 | 1.27 | -0.354 | -3.06 | -0.414 | -1.05 | -0.144 (inactive) | -0.163 | 0.0435 | -0.205 (inactive)
CC(=O)NCCCC[C@@H]1NC(=O)[C@H]2C[C@@H](C(=O)NCCCCCCNC(=O)CS)[C@@H](c3cccc(OCCO)c3)N2C1=O | -0.769 | 0.251 | -0.644 | -0.504 | 0.236 | -1.4 | -0.306 (inactive) | 0.186 | -0.0983 | -0.131 (inactive)
COC(=O)[C@]1(CCC(=O)OC(C)(C)C)N=C(c2ccc(OCCCO)cc2)O[C@@H]1c1ccccc1N=[N+]=[N-] | -1.31 | 1.25 | -0.527 | -2.84 | -3.53 | 0.874 | 1.78 (inactive) | -1.02 | -1.57 | -1.46 (inactive)
O=C1N(Cc2ccccc2)c2ccccc2C[C@@]12COC(c1ccc(OCCCO)cc1)=N2 | -0.633 | 0.629 | -0.409 | -2.94 | -1.19 | -1.08 | -0.382 (inactive) | -0.907 | -0.589 | 1.41 (inactive)
O=C(NCC(O)CO)[C@@]1(CCS(=O)(=O)c2ccccc2)N=C(c2ccc(OCCCO)cc2)O[C@H]1c1ccccc1 (stereo not given in full) | 0.433 | 0.719 | -0.4 | -1 | -2.47 | 0.956 | -0.874 (inactive) | -0.694 | -0.745 | -0.0521 (inactive)
O=C1C=C(c2ccccc2)C(=O)C2=C1CC([C@H]1Oc3ccccc3S(=O)(=O)N3CCC[C@@H]13)=CC2 | -0.653 | -0.17 | -1.05 | -3.2 | -3.99 | -3.49 | -2.49 (inactive) | -1.16 | -2.67 | -0.0039 (inactive)

Compound | z-score [1] | z-score [2] | z-score [3] | z-score [4] | z-score [5] | z-score [6] | z-score [7] | z-score [8] | z-score [9] | z-score [10]
CC(C)OC(=O)CC(=O)CC(O)c1cccc([N+](=O)[O-])c1 (stereo not given) | 1.07 | 0.804 | 0.729 | 1.21 | 0.0484 | -0.524 | -0.718 (inactive) | 0.193 | -1.38 | 0.0126 (inactive)
CCOC(=O)C1=C[C@@H](C(C)(C)C)N(S(=O)(=O)c2ccc(C)cc2)[C@H]1c1ccc(C#N)cc1 | -0.368 | -0.316 | -1.12 | -2.79 | -2.17 | 1.63 | -0.398 (inactive) | -0.372 | -0.555 | 1.69 (inactive)
N#Cc1ccc(-c2cccc(=O)o2)cc1 | -0.719 | -1.13 | 0.37 | -0.0271 | -0.394 | -0.875 | 0.492 (inactive) | 0.0366 | -0.548 | -0.0498 (inactive)
C=CCN1C(=O)[C@]2(O[C@H](CCn3cc([C@H](O)c4ccccc4)nn3)[C@@H]([Si](C)(C)c3ccc(OC)cc3)[C@@H]2C)c2cc(NC(=O)c3ccc(OC)cc3)ccc21 | 0.268 | 0.37 | -1.87 | -2.74 | -4.38 | 3.48 | 0.517 (inactive) | -1.17 | -1.39 | -2.43 (inactive)
[N-]=[N+]=Nc1ccccc1[C@@H]1OC(c2ccc(OCCCO)cc2)=N[C@]1(CCS(=O)(=O)c1ccccc1)C(=O)NCC(O)CO (stereo not given in full) | -0.149 | -0.375 | 0.578 | -0.662 | 0.274 | -0.148 | -0.199 (inactive) | -0.0226 | -0.763 | 0.575 (inactive)
CC(C)(C)N1CC=CC23O[C@@H]4C=CCOC(=O)[C@@H]4[C@H]2C(=O)N(CCO)[C@@H]3C1=O (stereo not given in full) | -0.247 | -0.229 | -0.112 | 0.0476 | -0.46 | -0.731 | 0.316 (inactive) | 0.0281 | -0.537 | -0.465 (inactive)
CCOC(=O)C1=CC[C@@H](c2ccc(OC)cc2)N(S(=O)(=O)c2ccc(C)cc2)[C@H]1CC | 0.33 | 0.815 | 0.945 | -1.25 | -1.45 | 5.4 | 1.53 (inactive) | -0.301 | -1.99 | 0.198 (inactive)
CN(C)CCCNC(=O)[C@@]1(C)c2ccccc2C(=O)N(Cc2ccc(OC(F)(F)F)cc2)[C@H]1c1ccc(CO)cc1 | 0.173 | 0.886 | -0.261 | -0.0385 | 0.513 | 1.88 | -0.422 (inactive) | -0.136 | 0.197 | 0.074 (inactive)
CC(C)=C1C(=O)C(c2ccccc2)=C2CN3C(=O)N(CCc4ccccc4)C(=O)[C@]3(C)[C@H]21 | 0.559 | -0.342 | 0.302 | -2.06 | -3.46 | 1.87 | -1.43 (inactive) | -0.879 | -1.66 | -0.337 (inactive)
COc1ccc(C(=O)Nc2cccc(CN3C(=O)[C@]4(O[C@H](CC(=O)N5Cc6ccccc6C[C@H]5CO)[C@@H]([Si](C)(C)c5ccc(OC)cc5)[C@@H]4C)c4ccccc43)c2)cc1 | -0.969 | 1.3 | -1.05 | -0.253 | -2.56 | 0.729 | -0.458 (inactive) | -0.93 | -0.313 | -1.31 (inactive)
O=C1O[C@@H](c2ccccc2)[C@@H](c2ccccc2)N2[C@@H](c3ccccc3OCCO)[C@]3(C(=O)Nc4ccc(C#CCCO)cc43)[C@@H](C(=O)NC[C@H](O)c3ccccc3)[C@H]12 | -0.31 | 0.323 | 0.997 | 0.16 | -0.0269 | -1.16 | 0.00583 (inactive) | -0.471 | -0.596 | 0.682 (inactive)
NC(=O)NCC#Cc1ccc2c(c1)[C@]1(C(=O)N2)[C@H](c2ccc(OCCO)cc2)N2[C@H](c3ccccc3)[C@H](c3ccccc3)OC(=O)[C@H]2[C@@H]1C(=O)O | -0.295 | 1.09 | -0.21 | -1.9 | 0.111 | -1.9 | -0.469 (inactive) | -0.278 | -1.08 | 0.253 (inactive)
O=C1[C@H]2C=C(I)[C@H](C[C@@H]2c2ccccc2)[C@@]12CO2 | -1.3 | -0.417 | -0.382 | -3.18 | -3 | -1.74 | 0.789 (inactive) | -1.2 | -1.32 | -0.122 (inactive)
CC(C)C(CO)N1C(=O)[C@@H]2C3C(=O)OCCC/C=C\[C@H]3OC23C=CCN(Cc2ccccc2)C(=O)[C@@H]13 (stereo not given in full) | 0.214 | -0.0826 | 0.728 | 0.441 | -0.0976 | 0.161 | 0.256 (inactive) | -0.687 | 0.942 | 0.777 (inactive)
C=CCOC(=O)[C@@H]1[C@H]2C(=O)O[C@H](c3ccccc3)[C@H](c3ccccc3)N2[C@H](c2ccc(OCCOC(=O)[C@H]3C[C@H]4C(=O)N5CCC[C@H]5C(=O)N4[C@H]3c3cccc(OCCO)c3)cc2)[C@@]12C(=O)Nc1ccc(I)cc12 | -0.302 | -0.506 | -0.28 | 0.328 | -0.0082 | -2.08 | 0.667 (inactive) | -0.16 | -0.998 | 0.0981 (inactive)
